Screens from PubChem BioAssay.
The list is not random: actives were taken first. Their share in the collection is about 7%.
ATXN viability – Viability Counterscreen for Primary qHTS for Inhibitors of ATXN expression; S2 cells (HEK-293 line with an ATXN2-luciferase reporter) viability, CellTiter-Fluor protease fluorescence, 24 h; Potency, µM (top dose mostly 56.7 µM), actives largely listed as cytotoxic; AID 651635, 2014; 400,000 tested, 0.49% active; also: potency is read from the fitted curve at half-maximal effect; nearly all actives have a fitted effect of over 40% in size
DRD3 antagonist – qHTS of D3 Dopamine Receptor Antagonist: qHTS. D(3) dopamine receptor (Homo sapiens), P35462. max response, negative = inhibition, %. 360,000 tested, 2.5% active. D3R cells, DiscoveRx beta-arrestin luminescence, antagonist mode; hits give low values; in the data active = max response below about -50%; inconclusive = no clear call, values can overlap the other calls; also: % is scaled to controls: 0 for no effect and ±100 for the full control effect
Target sequence (P35462 whole entry, looked up): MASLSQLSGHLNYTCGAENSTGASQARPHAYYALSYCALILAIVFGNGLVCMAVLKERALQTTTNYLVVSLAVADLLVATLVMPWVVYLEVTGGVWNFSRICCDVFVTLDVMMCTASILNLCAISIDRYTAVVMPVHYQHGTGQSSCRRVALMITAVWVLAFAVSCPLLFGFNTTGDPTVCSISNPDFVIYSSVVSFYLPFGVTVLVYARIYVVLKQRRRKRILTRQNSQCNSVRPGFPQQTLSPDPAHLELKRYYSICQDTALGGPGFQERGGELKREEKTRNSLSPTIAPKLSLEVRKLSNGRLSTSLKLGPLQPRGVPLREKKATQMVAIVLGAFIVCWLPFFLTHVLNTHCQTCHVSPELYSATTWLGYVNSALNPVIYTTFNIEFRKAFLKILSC
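Cells expressing the human receptor were seeded at 1500 cells/well, incubated overnight at 37 degrees C in 5% CO2, then exposed to library compounds with dopamine controls for 90 minutes at 37 degrees C before luminescent detection.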
IL1B secr inh – qHTS for Inhibitors of Inflammasome Signaling: IL-1-beta AlphaLISA Primary Screen. THP-1 LPS/ATP IL-1B secretion, AlphaLISA, 16 h; hits give low values. activity change, % at 57.5 µM. 360,000 tested, 4.7% active; in the data active = activity change below about -50%; inconclusive = mostly about -30% to -49%; also: % is scaled to controls: 0 for no effect and ±100 for the full control effect
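THP-1 cells pretreated 1 hr with compounds (up to 57.5 uM final), then stimulated with LPS (250 ng/mL final) plus ATP (1.25 mM final); secreted IL-1B measured by AlphaLISA after 16 hr, decreased signal indicating inhibition.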
ATXN2 expr inh – Primary qHTS for Inhibitors of ATXN expression; HEK-293 ATXN2-luciferase reporter, luminescence, 24 h; Potency, µM (titrated, usually from 57 µM), for the others: at the highest dose activity change, negative = inhibition, actives largely listed as inhibitors; 360,000 tested, 0.72% active; AID 1745845, 2022; also: potency is read from the fitted curve at half-maximal effect; % is scaled to controls: 0 for no effect and ±100 for the full control effect; nearly all actives have a fitted effect of over 55% in size
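qHTS (up to 57 uM final) was run with 24 h compound exposure of reporter cells at 37 °C. Each well was multiplexed: SteadyGlo luminescence measured ATXN2-luciferase expression after a fluorogenic Gly-Phe-AFC viability readout (25 uM final).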
DRD3 agonist – qHTS of D3 Dopamine Receptor Agonist: qHTS; max activation, %; D3R DiscoveRx beta-arrestin cells, luminescence, 90 min; AID 652048, 2013; D(3) dopamine receptor (Homo sapiens), P35462; 410,000 tested, 0.58% active; in the data active = max activation above about 30%; also: 0% is about no effect
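Agonist mode: compounds and dopamine controls were applied to plated cells for 90 min at 37 degrees C after an overnight attachment at 1500 cells/well. Luminescent read-out followed 30 - 60 minutes at room temperature with DiscoveRx detection reagent.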
a7 integrin act – qHTS for Activators of Integrin-Mediated Alleviation for Muscular Dystrophy; 350,000 tested, 0.064% active; alpha7betagal myoblasts, beta-gal FDG fluorescence, 48 h; AID 624291, 2012; Potency, µM (series often up to 38.3 µM), inactives show at the highest dose activation, actives largely listed as activators;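 also: potency is read from the fitted curve at half-maximal effect; 100% = response of the positive control SU9516; nearly all actives have a fitted effect of over 60% in size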
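alpha7betagal+/- myoblasts (passage 13, 250/well) treated 48 h at 37C with compounds at 1:260 dilution of DMSO stock. Lysed, then beta-galactosidase activity read as FDG fluorescence (ex 480/em 540) after 30 min, with pre-read for autofluorescence.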
Numbers without * were called inactive; i = inactive; ? = inconclusive; nt = no result given; [ ] = remark or other dose. Unless noted, calls follow the shape of the dose curve; as a rule, active = well fitted curve in the direction sought with a large enough effect; inconclusive = small, poorly fitted or top-dose-only effect, or another doubt; inactive = no such curve, though single readings can be large; an effect the other way counts as inactive or inconclusive.

SMILES | ATXN viability | DRD3 antagonist | IL1B secr inh | ATXN2 expr inh | DRD3 agonist | a7 integrin act
O=C(Nc1cccc(Cl)c1)c1ccc(Cn2cc(Cl)cn2)cc1 | i | 0 | -2 | 17% | 1 | ?
Cc1ccc(C)c(CN2CCC(n3nccc3NC(=O)CCCc3ccccc3)CC2)c1 | i | -65* | ? | -20% | -18 | -29%
CCCc1nn2c(=O)cc(COC(=O)c3ccccc3NC(=O)c3cccs3)nc2s1 | i | nt | nt | -2% | -15 | nt
CC(=O)Nc1ccc(NC(=S)NC(=O)/C=C/c2ccco2)cc1 | i | -19 | 32 | 14% | -2 | -2%
CC(C)(C)c1ccc(C(=O)Nc2ccc(Oc3cccnc3)nc2)cc1 | ? | -2 | -73* | -35% | 5 | -22%
O=C(CSCc1cccc(Cl)c1)N/N=C/c1ccc(OCC(=O)N2CCCCC2)cc1 | ? | 12 | -74* | -29% | 3 | -28%
CC(=O)OC(COc1ccccc1)Cn1cnc2cc(C)c(C)cc21 (stereo not drawn) | i | -59* | -7 | -21% | 0 | -6%
Cc1cc(C)cc(NC(=O)N2CCCC2C(=O)Nc2ccc(-n3cnnn3)c(C)c2)c1 (stereo not drawn) | i | -14 | -18 | -5% | 0 | 10%
COC(=O)[C@H](Cc1ccccc1)N(Cc1ccccc1)S(=O)(=O)N(Cc1ccccc1)[C@@H](Cc1ccccc1)C(=O)OC | i | 24 | 30 | 9% | 19 | -10%
Cc1oc(-c2ccc(Cl)cc2)nc1CN1CCC(C(=O)NCc2cccs2)CC1 | i | -27 | -54* | 35% | -1 | -40%
CC(=O)C1=CCC(c2cccc(Cl)c2)N(S(=O)(=O)c2ccc(C)cc2)C1 (stereo not drawn) | ? | -5 | -85* | ? | -7 | nt
COc1ccc(-c2cc(C3CCN(c4ccc(C(C)=O)cc4[N+](=O)[O-])CC3)[nH]n2)cc1 | ? | -14 | -71* | ? | -20 | -50%
CCOc1ccc(CNC(=O)C2CCN(c3nnc(C)c4c(C)n(-c5ccc(C)cc5)nc34)CC2)cc1 | ? | -3 | -99* | nt | 0 | -81%
Cc1ccc(C(=O)N2CCN(Cc3ccc4c(c3)OCO4)CC2)cc1[N+](=O)[O-] | i | 9 | -57* | -26% | -13 | 18%
O=C(NCCO)c1cc2c([nH]c3ccccc32)c(-c2ccccc2)n1 | i | 0 | ? | -14% | -7 | 15%
CCOC(=O)C1=C(C)Nc2ccccc2N=C1NC(=O)C(c1ccccc1)c1ccccc1 | i | -7 | 12 | -23% | -9 | 15%
COc1ccc(C2c3c(ncn(CCCN4CCOCC4)c3=N)Oc3ccc4ccccc4c32)cc1OC (stereo not drawn) | ? | -8 | 0 | nt | -4 | -62%
N#C/C(=C\c1cccnc1)C(=O)NC1CCCCC1 | i | 0 | -78* | -2% | 7 | -6%
Cc1ccc(Cl)c(OCCN2CCCC(C)C2)c1 (stereo not drawn) | i | -68* | -9 | -12% | -8 | -22%
COc1ccccc1CNC(=O)C[C@@H]1C[C@H]2c3cc(NC(=O)c4ccc5c(c4)OCO5)ccc3O[C@H]2[C@@H](CO)O1 | i | -9 | -5 | -3% | -2 | 1%
O=S1(=O)N[C@H](Cc2ccccc2)COc2cccc(N3CCN(Cc4ccccc4F)CC3)c21 | 18µM* | ? | 0 | ? | -10 | nt
Cn1cc([N+](=O)[O-])c(C(=O)Nc2sc3c(c2C#N)CCC3)n1 | i | -8 | -93* | nt | 0 | -55%
Cc1ccc(S(=O)(=O)N(CC(=O)NCc2cccs2)c2ccccc2)cc1 | i | -66* | -13 | -19% | -30 | 6%
CNC(=S)N/N=C(\C)c1ccc2c(c1)OCCO2 | i | -1 | 13 | 23% | 3 | -13%
OC1(C2(O)CC(c3ccccc3)ON2)CCCCC1 (stereo not drawn) | i | -12 | -69* | -22% | -13 | -54%
SMILES | ATXN viability | DRD3 antagonist | IL1B secr inh | ATXN2 expr inh | DRD3 agonist | a7 integrin act
CCN(CC)C(=O)CSc1nnc(CNc2ccc(F)cc2)o1 | i | 13 | 8 | 17% | 2 | -8%
NNC(=O)c1sc(-c2ccccc2)cc1N | nt | -3 | -54* | -2% | -7 | 15%
Cn1ncc2c(Nc3cccc(C#N)c3)ncnc21 | nt | nt | nt | nt | -17 | nt
O=C(N/N=C/c1ccc([N+](=O)[O-])o1)c1sc2ccccc2c1Cl | 32µM* | -13 | -78* | nt | -10 | -47%
CCOc1cc(-c2nccc3cc(OC)c(OC)cc23)cc(OCC)c1OCC | ? | 56 | -72* | ? | 8 | -41%
COc1cc(C(=O)NNC(=O)c2ccc(F)cc2)ccc1OCC(=O)N1CCOCC1 | i | -12 | 30 | nt | -3 | -1%
CC12CCC(C(=O)N(CSC(=S)N/N=C\c3ccccc3)C1=O)C2(C)C (stereo not drawn) | i | -69* | 21 | 3% | 5 | 0%
Cc1n[nH]c(C)c1NC(=O)c1cc([N+](=O)[O-])ccc1Cl | ? | 16 | 1 | nt | -1 | -11%
O=C(CCN1C(=O)/C(=C/c2cccs2)SC1=S)N1CCCCC1 | ? | 11 | -104* | ? | 34* | -36%
Cn1c2ccccc2c(=O)c2cc(NCCCN3CCOCC3)ccc21 | nt | ? | ? | 0% | -58 | 34%
CCC(C)(C)C(=O)Nc1ccc(OC)cc1[N+](=O)[O-] | i | 14 | -17 | -5% | -4 | 5%
Cc1nc(N/N=C/c2ccccn2)sc1C | ? | 2 | -101* | 0% | 3 | -35%
CC1(C(=O)NCc2ccccc2Br)CCN1Cc1ccccc1OC(F)F (stereo not drawn) | i | 5 | -54* | -26% | 13 | nt
CNc1nnc(SCC(=O)c2cc(C)n(C3CC3)c2C)s1 | i | -1 | -18 | nt | -1 | 13µM*
COC(=O)Cn1c(CCS(=O)(=O)c2ccc(C)cc2)nc2ccccc21 | i | -101* | -4 | 7% | 0 | 3%
O=C(Nc1cccc2c1CCCC2)c1cc(C2CCCCN2C(=O)c2cccs2)on1 (stereo not drawn) | i | -23 | 17 | ? | 0 | nt
CCS(=O)(=O)c1ccc(OC)c(N=Nc2ccc(O)c3ncccc23)c1 | i | 5 | 40 | -7% | 3 | -13%
COc1cc(CNCc2ccncc2)ccc1OCC(N)=O | i | -3 | -14 | -5% | -10 | 24%
Cc1cc(C[n+]2cc(Cl)ccc2N)c2ncccc2c1 | i | -6 | -76* | -24% | -4 | 0%
